# Data published in PubChem BioAssay (Tox21).
# The source made the active and inactive calls. Entries that show only a call come without a potency. The call rests on the fitted dose curve; in most records, active means well fitted inhibition curve with a large enough effect in the repeat runs (not every such curve was filed as active); inconclusive means weak or mixed curves; inactive means flat fitted curve, though single readings scatter.
# Molecular target: Thyrotropin-releasing hormone receptor (Homo sapiens) (UniProt P34981)
# Sequence (P34981 whole entry, looked up): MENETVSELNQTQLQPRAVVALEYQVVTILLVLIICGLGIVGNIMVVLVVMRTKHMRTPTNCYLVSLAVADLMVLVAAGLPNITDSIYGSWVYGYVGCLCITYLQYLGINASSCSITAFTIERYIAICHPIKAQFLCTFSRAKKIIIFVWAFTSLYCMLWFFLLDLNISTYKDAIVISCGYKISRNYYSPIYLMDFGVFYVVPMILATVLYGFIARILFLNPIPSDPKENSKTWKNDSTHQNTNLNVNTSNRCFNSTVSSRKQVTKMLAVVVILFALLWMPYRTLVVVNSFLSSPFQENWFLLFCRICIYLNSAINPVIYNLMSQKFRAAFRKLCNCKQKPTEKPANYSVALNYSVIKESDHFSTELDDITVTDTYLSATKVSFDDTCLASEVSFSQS
# Test: qHTS assay to identify small molecule antagonists of the thyrotropin-releasing hormone receptor (TRHR) signaling pathway (AID 1346877)
# Settings: TRHR-HEK293, TRH-induced calcium fluorescence, antagonist mode; series mostly up to 51.3 µM
# From the text: National Center for Advancing Translational Sciences [NCATS]
# NIH Chemical Genomics Center [NCGC]
# U.S. Environmental Protection Agency [EPA]
# National Institutes of Environmental Health Sciences [NIEHS]
# National Toxicology Program [NTP]
# U.S. Food and Drug Administration [FDA]
# Thyrotropin-releasing hormone (TRH) receptor (TRHR) is a G-protein-coupled receptor which binds the tripeptide thyrotropin releasing hormone. TRHR is found in the brain and, when bound by TRH, acts (through phospholipase C) to increase intracellular inositol trisphosphate. It plays a crucial role in the anterior pituitary where it controls the synthesis and secretion of thyroid stimulating hormone and prolactin. The TRHR-Hek293 assay is a cell-based assay, and it has the potential to screen G protein-coupled receptors. A compound/drug can either activate (agonist) or suppress (antagonist) GPCRs that can be monitored by levels of intracellular calcium. In this assay, the Tox21 10K compound library was screened to identify potential TRHR antagonists.
# Tox21 Assay Protocol Summary:
# The TRHR-Hek293 cells were dispensed at 1500cells/4uL/well in 1536-well black-clear bottom plates using a Multidrop dispenser. After the assay plates were incubated at a 37 C/5% CO2 incubator for 18 hours, 4 uL of Dye-Loading Solution was added to each well. The plates were incubated at 37 C for 2 hours. For agonist mode, 23 nL of compounds dissolved in DMSO, positive controls or DMSO only was transferred to the assay plate by a pin tool. The fluorescence intensity in the plates was measured using FDSS 7000EX kinetic plate reader for 3 min at 1 sec intervals. For antagonist mode, 23 nL of compounds dissolved in DMSO, positive controls or DMSO only was transferred to the assay plate by a pin tool. After 5 min incubation at room temperature, 1 uL of TRH was added on the top of the cell/compound mixtures to achieve a final agonist concentration of 1 nM. The fluorescence intensity in the plates was measured using FDSS 7000EX kinetic plate reader for 3 min at 1 sec intervals. Each test compound was measured at 15 concentrations and in triplicates.
row,SMILES,Potency
1,C=CC(=O)OCC(C)C,inactive
2,COP(=O)(OC)O/C(=C/Cl)c1cc(Cl)c(Cl)cc1Cl,inactive
3,CCOP(O)OCC,inactive
4,COC(=O)C(C)N(C(=O)Cc1ccccc1)c1c(C)cccc1C (stereo not given),inactive
5,O=C(OC1CCCCC1)c1ccccc1C(=O)OC1CCCCC1,inactive
6,NC(=O)CI,inactive
7,O=[Se]=O,inactive
8,N#Cc1ccc(Cl)cc1,inactive
9,O=C(NC(=O)c1c(F)cccc1F)Nc1cc(Cl)c(Oc2ncc(C(F)(F)F)cc2Cl)c(Cl)c1,inactive
10,O=C(O)c1ccccc1C(=O)Nc1cccc2ccccc12,inactive
11,CC(Cl)C(C)Cl (stereo not given),inactive
12,CCCN(CC1CC1)c1c([N+](=O)[O-])cc(C(F)(F)F)cc1[N+](=O)[O-],inactive
13,CCOC(=O)C(Cl)C(C)=O (stereo not given),inactive
14,BrCCCCBr,inactive
15,C=CC(=O)OCCCCO,inactive
16,O=[N+]([O-])c1cc(C(F)(F)F)cc([N+](=O)[O-])c1Cl,inactive
17,O=C1CN=C(c2ccccc2)c2cc(Cl)ccc2N1CC1CC1,inactive
18,CC(C)(CCl)C(=O)Cl,inactive
19,Cc1ccccc1CCl,inactive
20,C=CC(C)=O,inactive

row,SMILES,Potency
1,CCOC(=O)COc1cc(-c2nn(C)c(OC(F)F)c2Cl)c(F)cc1Cl,inactive
2,C[C@]12CC[C@H]3[C@@H](CCC4=CC(=O)CC[C@@H]43)[C@@H]1CC[C@@H]2OC(=O)CCC1CCCCC1,inactive
3,C=CCC1([C@H](C)CCC)C(=O)NC(=O)NC1=O,inactive
4,COP(=S)(OC)Oc1ccc([N+](=O)[O-])cc1Cl,inactive
5,CCBr,inactive
6,C=CC(=O)NCNC(=O)C=C,inactive
7,COC(N)=O,inactive
8,C(=NC1CCCCC1)=NC1CCCCC1,inactive
9,CC(C)(C)c1cc([N+](=O)[O-])cc([N+](=O)[O-])c1O,inactive
10,OC(c1ccc(Cl)cc1)(c1ccc(Cl)cc1)c1cccnc1,inactive
11,Clc1cccc2ccccc12,inactive
12,N#CCc1ccccc1,inactive
13,COP(=S)(Oc1cc(Cl)c(Br)cc1Cl)c1ccccc1 (stereo not given),inactive
14,CCCCC(CC)COP(=O)(Oc1ccccc1)Oc1ccccc1 (stereo not given),inactive
15,CCOP(=S)(OCC)Oc1nc(Cl)c(Cl)cc1Cl,inactive
16,c1ccoc1,inactive
17,C=CC(=O)OC(C)(C)C,inactive
18,O=NN1CCCCCC1,inactive
19,O=C(NCc1cccnc1)Nc1ccc([N+](=O)[O-])cc1,inactive
20,Nc1ccc([N+](=O)[O-])cc1[N+](=O)[O-],inactive
